Measurements reported in PubChem BioAssay (NCATS).
Results filed as inconclusive are left out. Calls of active or inactive are those of the source. Unless noted, calls follow the shape of the dose curve; as a rule, active = well fitted curve in the direction sought with a large enough effect; inconclusive = small, poorly fitted or top-dose-only effect, or another doubt; inactive = no such curve, though single readings can be large; an effect the other way counts as inactive or inconclusive.

Assays:
[1] = qHTS profiling of the MIPE4 collection as inhibitors of Plasmodium falciparum (3D7) proliferation (AID 743344; call rule not given here;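 also: scaled between DMSO vehicle wells and 0.29 µM artemisinin as full inhibition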); conditions: P. falciparum 3D7 in erythrocytes, SYBR Green DNA fluorescence, 72 h; at 28.5 µM unless noted
Method in brief: (§1)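 Erythrocytes infected with P. falciparum (0.3% parasitemia, 2.5% hematocrit) incubated with compounds 72 h at 37 C, 5% CO2. Lysis with saponin/Triton buffer containing SYBR Green I, overnight at room temperature in the dark; DNA fluorescence (485/535 nm) normalised to 0.29 uM artemisinin and DMSO.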

[2] = qHTS profiling of the MIPE4 collection as inhibitors of Plasmodium falciparum (DD2) proliferation (AID 743345; call rule not given here); conditions: P. falciparum Dd2 in erythrocytes, SYBR Green DNA, 72 h; at 28.5 µM unless noted
Method in brief: as §1

[3] = qHTS profiling of the MIPE4 collection as inhibitors of Plasmodium falciparum (DD2) proliferation (Rep 2) (AID 743346; call rule not given here); conditions: P. falciparum Dd2 in erythrocytes, SYBR Green DNA, 72 h; at 28.5 µM unless noted
Method in brief: as §1

[4] = qHTS profiling of the MIPE4 collection as inhibitors of Plasmodium falciparum (HB3) proliferation (AID 743347; call rule not given here;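 also: plate controls were DMSO vehicle wells for no effect and artemisinin wells for full effect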); conditions: P. falciparum HB3 in erythrocytes, SYBR Green DNA, 72 h; at 28.5 µM unless noted
Method in brief: as §1

[5] = High-throughput drug toxicity screening in the BPDCN cell line Gen2.2 (AID 1224824; call rule not given here;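 also: cells exposed to compounds for 48 h before reading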); conditions: Gen2.2 BPDCN cells; at 45.8 µM (top of the series) unless noted
Method in brief: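 Gen2.2, 500 cells/well, phenol red-free RPMI/10% FBS/Pen-Strep; 48 h cpd, 37 °C/5% CO2; CTG lum, 15 min RT. Norm: DMSO = 100%, bortezomib 9.2 uM final = 0%.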

[6] = qHTS assay for measurement of the activity of small molecule inhibitors on Zika virus induced Caspase-3 activity in human astrocytoma cells (AID 1224859); also: potency is read from the fitted curve at half-maximal effect
Method in brief: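 Inhibition of Zika-induced caspase-3/7 activity: SNB-19 cells, 1 h compound pretreatment, ZIKV 2 FFU/cell for 6 h at 37 C, Caspase-Glo luminescence read-out.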

[7] = qHTS Screen of the MIPE 4.0 Collection Against Ewings Sarcoma (RDES) (AID 1259252); also: nearly all actives have a fitted effect of over 35% in size; also: potency is read from the fitted curve at half-maximal effect
Method in brief: (§2)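 After a 4 h attachment period in RPMI/5% FBS, cells were pin-dosed with test compounds; DMSO served as negative and 9.2 uM bortezomib (final) as positive control. Luminescent CellTiter-Glo signal at 48 h defined viability.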

[8] = qHTS Screen of the MIPE 4.0 Collection Against Ewings Sarcoma (TC71) (AID 1259253); also: nearly all actives have a fitted effect of over 40% in size; also: potency is read from the fitted curve at half-maximal effect
Method in brief: as §2

[9] = qHTS Screen of the MIPE 4.0 Collection Against Ewings Sarcoma (EW8) (AID 1259255); also: nearly all actives have a fitted effect of over 35% in size; also: potency is read from the fitted curve at half-maximal effect;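 as to viability: 100% = DMSO-treated cells and 0% = medium-only wells without cells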
Method in brief: as §2

[10] = qHTS Screen of the MIPE 4.0 Collection Against Ewings Sarcoma (TC32) (AID 1259256); also: nearly all actives have a fitted effect of over 45% in size; also: potency is read from the fitted curve at half-maximal effect
Method in brief: as §2

[11] = P-glycoprotein substrates identified in KB-3-1 adenocarcinoma cell line, qHTS therapeutic library screen (AID 1346986); also: nearly all actives have a fitted effect of over 60% in size
Method in brief: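 Cells seeded 500/well in DMEM/10% FCS; compounds pinned in dose-response; 72 h incubation; CellTiter-Glo added, 5 min, luminescence. KB-8-5-11 run ±tariquidar to test reversal of P-gp resistance.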

[12] = P-glycoprotein substrates identified in KB-8-5-11 adenocarcinoma cell line, qHTS therapeutic library screen (AID 1346987); also: nearly all actives have a fitted effect of over 65% in size; also: potency is read from the fitted curve at half-maximal effect
Method in brief: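 KB-8-5-11, a colchicine-selected P-gp-overexpressing KB-3-1 subline, was grown without colchicine for the assay. Cells were seeded at 500 cells/well, dosed in concentration-response and incubated 72 h at 37 degree C, 5% CO2. Viability was read by CellTiter-Glo luminescence.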

[13] = qHTS assay for measurement of the activity of small molecule inhibitors on Zika virus induced Caspase-3 activity in human iPSC derived neural progenitor cells (hNPCs) (AID 1224857); also: % of control where 0% means no effect; nearly all actives have a fitted effect of over 65% in size
Method in brief: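 After overnight (16–20 h) culture at 350 cells/well, hNPCs get compound, then ZIKV 2 FFU/cell one hour later. Six hours on, Caspase-Glo 3/7 is added and luminescence measured.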

[14] = High-throughput drug toxicity screening in the BPDCN cell line Cal-1 (AID 1224825; call rule not given here); conditions: Cal-1 BPDCN cell viability, qHTS; at 45.8 µM (top of the series) unless noted
Method in brief: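 500 Cal-1 cells/well, RPMI + glutamine + 10% FBS (phenol red-free); cpd added by pin tool; 48 h, 37C, 5% CO2; CTG 15 min RT, lumi read. Normalised: DMSO 100%, bortezomib 9.2 uM 0%.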

Row | Compound | parasite growth, % of DMSO control [1] | parasite growth remaining, % of DMSO control (lower = more inhibition) [2] | parasite growth, % of control (lower = inhibition) [3] | growth, % of control [4] | cell viability, % of control (lower = more cytotoxic) [5] | Potency [6] | Potency [7] | Potency [8] | Potency [9] | Potency [10] | Potency [11] | Potency [12] | Potency [13] | viability (% of control) [14] [%]
1 | Cn1cc(C=CC(=O)c2cccc(F)c2)cc1C=CC(=O)NO | 69.1% | 90.9% | 56.3% | 99.1% | 7.04% | inactive | 23500 nM (active) | 18700 nM (active) | 16600 nM (active) | 20900 nM (active) | inactive | inactive |  | 
2 | Cc1noc(-c2ccc(CSCCC(=O)O)cc2)c1NC(=O)OC(C)c1ccccc1Cl (configuration not stated) | 41.1% | 96% | 49.9% | 61.1% | 157% | inactive |  | inactive | inactive | inactive | inactive | inactive | inactive | 
3 | C=C1C[C@@]2(O)O[C@@]3(C[C@H]2C(C)C)[C@H](C)CC[C@H]13 |  |  |  |  | 67.8% |  | inactive | inactive | inactive | inactive | inactive | inactive | inactive | 
4 | C[C@@H]1C(=O)O[C@H]2CC34[C@H]5C[C@@H](C(C)(C)C)C36[C@H](OC(=O)[C@@H]6O)O[C@@]4(C(=O)O5)[C@]21O (some centres not stated) |  | 97.7% |  |  | 129% |  | inactive | inactive | inactive | inactive |  | inactive | inactive | 
5 | COC1=C2C[C@@H](C)C[C@H](OC)[C@@H](O)[C@@H](C)C=C(C)[C@H](OC(N)=O)[C@@H](OC)C=CC=C(C)C(=O)NC(=CC1=O)C2=O | 5.43% |  | 11.9% | 3.98% | 3.44% | inactive | 590 nM (active) | 590 nM (active) | 372 nM (active) | 296 nM (active) |  | 13200 nM (active) | inactive | 
6 | O=C(O)[C@H](CC(=O)N1C[C@@H]2CCCC[C@H]2C1)Cc1ccccc1 | 71.6% | 103% | 69.7% | 57.9% | 133% |  | inactive |  | inactive | inactive |  | inactive |  | 89.5
7 | Cn1cc(-c2ccc3ncc(Cc4ccc5ncccc5c4)n3n2)cn1 | 26.2% | 60.3% | 33.6% | 13.9% | 45.5% | inactive | inactive | inactive | inactive | inactive |  | inactive | inactive | 
8 | CCCCCCCCCCCCc1ccc(S(=O)(=O)Nc2nncs2)cc1 | 79.3% |  | 80.6% | 117% | 86% | inactive | inactive | inactive | inactive | inactive | inactive | inactive | inactive | 
9 | C[C@@H](Cc1cc2c(c(C(N)=O)c1)N(CCCO)CC2)NCCOc1ccccc1OCC(F)(F)F | 48.1% | 84% | 58.3% | 85.9% | 183% | inactive | inactive | inactive | inactive | inactive |  | inactive | inactive | 
10 | CCOC(=O)N1CCN([N+]([O-])=NOc2ccc([N+](=O)[O-])cc2C#N)CC1 | 10.5% | 23.5% | 17.1% | 19.1% | 17.2% | inactive | 2090 nM (active) |  | 2350 nM (active) | 2640 nM (active) |  |  | inactive | 
11 | C=CC(=O)Nc1cccc(Nc2nc(NC3CCC(N(C)C)CC3)nc3c2ncn3C(C)C)c1 (configuration not stated) | 10.5% | 15.3% |  | 4.69% | 5.58% | inactive | 14.8 nM (active) | 469 nM (active) | 526 nM (active) | 418 nM (active) |  | inactive | inactive | 
12 | NC(=O)c1ncn([C@@H]2O[C@H](CO)[C@@H](O)[C@@H]2O)c1O | 109% | 33.1% | 102% | 71.4% | 113% | inactive | inactive | inactive | inactive | inactive |  | inactive | inactive | 
13 | CCN(CC)CCNC(=O)c1c(C)[nH]c(C=C2C(=O)Nc3ccc(F)cc32)c1C | 4.82% [at 57.5 µM] | 7.72% [at 57.5 µM] | 16% [at 57.5 µM] | 5.65% [at 57.5 µM] | 7.6% [at 92.2 µM] | inactive | 9590 nM (active) | 13600 nM (active) | 4290 nM (active) | 10800 nM (active) |  | 1210 nM (active) | inactive | 
14 | Cc1[nH]c(C=C2C(=O)Nc3ccccc32)c(C)c1CCC(=O)O | 7.83% | 176% | 138% | 27.3% | 12.9% | 11800 nM (active) |  | 296 nM (active) | 235 nM (active) | 235 nM (active) |  |  |  | 5.24
15 | CC(C)OC(=O)[C@H](C)N[P@](=O)(OC[C@H]1O[C@@H](n2ccc(=O)[nH]c2=O)[C@](C)(F)[C@H]1O)Oc1ccccc1 |  |  |  |  | 128% |  |  | inactive | inactive | inactive |  | inactive | inactive | 
16 | CN(CC(=O)N(Cc1ccc(C2CCCCC2)cc1)c1ccc(C(=O)O)c(O)c1)S(=O)(=O)c1c(F)c(F)c(F)c(F)c1F | 51% | 95.9% | 53.5% | 27.9% | 52.5% | inactive | 18700 nM (active) | 8330 nM (active) | 9350 nM (active) | 6620 nM (active) |  | inactive | inactive | 
17 | COc1cc(OC)c(NC(=O)Nc2cc(C)on2)cc1Cl | 69.1% | 100% | 54.6% | 81.5% | 187% | inactive | inactive | inactive | inactive | inactive |  | inactive | inactive | 
